Rows were chosen to be rich in hits. Some 1.6% of all compounds tested hit in one or more screens of this group.
KCNQ2 enhance – potentiators of rat KCNQ2 potassium channel; CHO-K1 KCNQ2, FluxOR thallium flux fluorescence; stronger effect = higher value; O88943; B-score at 10 µM; actives 0.54% (n = 310,000);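 active means fluorescence ratio B-score at least 3 SD of library B-scores, with initial fluorescence B-score within 3 of them, cut at about 5.3 in these data; same plate scores as AID 2156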;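 further: B-score of peak minus minimum over baseline fluorescence ratio after K+ and Tl+ stimulus; positive B-score means potentiation of KCNQ2 with more thallium influx and brighter signal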
KCNQ2 block – inhibitors of rat KCNQ2 potassium channel; O88943; CHO-K1 KCNQ2, FluxOR thallium flux, 20 min; stronger effect = lower value; B-score at 10 µM; actives 1.1% (n = 310,000); AID 2156;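 active means fluorescence ratio B-score at most minus 3 library SDs, with starting brightness B-score within 2 library SDs, cut at about -5.5 in these data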
Kir21 conf inh – confirmation of mouse Kir2.1 potassium channel inhibitors; shares compounds with KCNQ2 enhance; Kir2.1-expressing cells, FluxOR thallium flux fluorescence; stronger effect = lower value; Tl flux remaining, % of negative control (stronger effect = lower value), % at 10 µM; actives 41% (n = 2,300);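 active means Primary-screen hit whose thallium flux fell at least 3 control SD below untreated wells in both duplicates, with normal baseline fluorescence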;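 further: 0% = blank wells without stimulus and 100% = stimulated no-compound controls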
HEK293 ctr – counter-screen for Kir2.1 inhibitors: effect in parental HEK293 cells | actives 19% (n = 2,300) | FluxOR signal as % of negative control (100 = no effect), % at 10 µM | shares compounds with KCNQ2 enhance | FluxOR thallium flux fluorescence; 0% = unstimulated blank wells | AID 2105;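 active means dye signal at least 3 control SD above or below untreated wells in both duplicates, raw fluorescence within 3, either direction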;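 further: percent is based on the flux ratio of peak minus minimum fluorescence over baseline F0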
CHO-K1 Tl ctr – counter-screen for KCNQ2 potentiators: effect in parental CHO-K1 cells. shares compounds with KCNQ2 enhance. FluxOR thallium flux fluorescence; zero = vehicle mean+3SD, 100% = vehicle-minus-blank window. activity increase over 3SD of controls, % at 10 µM. actives 43% (n = 1,200);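 active means signal rise of at least 3 SD above the untreated control mean, in both duplicate wells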;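 further: counter screen of KCNQ2 potentiator hits so any rise reflects channel-independent effects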
KCNQ1 pot spec – selectivity of KCNQ2 potentiators: effect on human KCNQ1 | shares compounds with KCNQ2 enhance | CHO KCNQ1 stable, FluxOR thallium flux fluorescence; beyond 3SD, as % of vehicle-control signal | activation over 3SD threshold, % at 10 µM | actives 28% (n = 1,200) | AID 2283;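 active means fluorescence ratio rise of at least 3 SD of vehicle wells above their mean, in both replicate wells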;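 further: 0% = vehicle mean plus 3 SD and 100% = vehicle minus unstimulated blank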
Target sequence (P51787 whole entry, looked up): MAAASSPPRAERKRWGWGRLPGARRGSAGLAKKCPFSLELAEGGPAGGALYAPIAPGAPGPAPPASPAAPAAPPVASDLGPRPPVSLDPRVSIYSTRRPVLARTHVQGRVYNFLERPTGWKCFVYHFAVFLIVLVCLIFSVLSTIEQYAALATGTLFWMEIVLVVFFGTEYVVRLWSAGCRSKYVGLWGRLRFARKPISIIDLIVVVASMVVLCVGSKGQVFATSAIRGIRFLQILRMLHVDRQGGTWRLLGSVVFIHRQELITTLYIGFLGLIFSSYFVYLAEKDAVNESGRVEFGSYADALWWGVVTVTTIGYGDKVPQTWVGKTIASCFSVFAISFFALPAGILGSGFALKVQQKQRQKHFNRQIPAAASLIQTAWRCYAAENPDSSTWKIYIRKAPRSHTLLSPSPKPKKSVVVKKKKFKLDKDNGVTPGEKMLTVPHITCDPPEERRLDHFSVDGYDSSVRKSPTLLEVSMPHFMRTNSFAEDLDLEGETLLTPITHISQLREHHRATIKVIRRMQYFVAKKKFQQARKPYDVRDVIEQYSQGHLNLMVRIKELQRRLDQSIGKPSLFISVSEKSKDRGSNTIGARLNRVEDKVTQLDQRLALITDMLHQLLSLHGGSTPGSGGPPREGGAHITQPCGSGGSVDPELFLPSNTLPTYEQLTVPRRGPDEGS
KCNQ2 pot confirm – confirmation of rat KCNQ2 potassium channel potentiators; shares compounds with KCNQ2 enhance; potentiation, less the hit threshold, % at 10 µM; actives 68% (n = 1,200); CHO-KCNQ2 cells, FluxOR thallium flux fluorescence;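 active means fluorescence ratio rising 3 SD or more over the vehicle control mean in both replicates, plus primary screen hit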;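 further: peak minus minimum thallium fluorescence divided by baseline after K/Tl stimulus; 0% = vehicle mean plus 3 SD and 100% = vehicle minus unstimulated blank difference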
Kir2-1 sel – mouse Kir2.1 off-target activity of KCNQ2 potentiators; activity over 3SD threshold, % at 10 µM; AID 2345; shares compounds with KCNQ2 enhance; actives 2% (n = 1,200); HEK293 Kir2.1, FluxOR thallium flux fluorescence;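 active means fluorescence ratio rise of at least 3 SD above the vehicle-control mean, seen in both replicates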;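 further: 0% = vehicle mean plus 3 SD and 100% = vehicle minus no-stimulus blank window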
KCNQ2 W236L pot – KCNQ2 potentiators acting on retigabine-insensitive rat KCNQ2 W236L mutant; shares compounds with KCNQ2 enhance; CHO KCNQ2-W236L, automated patch clamp current; current increase over 3SD of negative controls (%), stronger effect = higher value, % at 25 µM; actives 10% (n = 940);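 active means current increase at least 3 SD of the untreated controls above them in both duplicate recordings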
* hit, by the source's call.

`COc1ccccc1C(CCNCc1ccccc1)c1ccc(OC(C)C)cc1` (configuration not stated) gave KCNQ2 block inactive, Kir21 conf inh 58%* and HEK293 ctr inactive.
NC1=NC[C@H](c2ccccc2)N1CCCCC1CCCCC1 was read as KCNQ2 block inactive, Kir21 conf inh 38%* and HEK293 ctr inactive.
For C=CCn1c(SCc2ccc(Br)cc2F)nc2cc(C(=O)O)ccc2c1=O the results were KCNQ2 enhance 5.3*, KCNQ2 block inactive, Kir21 conf inh inactive, HEK293 ctr inactive, CHO-K1 Tl ctr -15, KCNQ1 pot spec -20, KCNQ2 pot confirm -2, Kir2-1 sel -29 and KCNQ2 W236L pot inactive.
Cc1occc1C(=O)Nc1ccc2c(c1)CCC2 was read as KCNQ2 enhance 7.2*, KCNQ2 block inactive, Kir21 conf inh inactive, HEK293 ctr inactive, CHO-K1 Tl ctr -4, KCNQ1 pot spec -4, KCNQ2 pot confirm 32*, Kir2-1 sel -44 and KCNQ2 W236L pot inactive.
Cc1cc(C)c(C(=O)C2OC(=O)C(C)(C)C(=O)C2(C)C)c(C)c1 (configuration not stated) was read as KCNQ2 enhance 10*, KCNQ2 block inactive, Kir21 conf inh inactive, HEK293 ctr inactive, CHO-K1 Tl ctr 6.5*, KCNQ1 pot spec -16, KCNQ2 pot confirm 2.7*, Kir2-1 sel -40 and KCNQ2 W236L pot inactive.
`O=C1CC(N2CCC(c3nc4ccccc4[nH]3)CC2)C(=O)N1c1ccccc1F` (configuration not stated) gave KCNQ2 enhance 1.5 and KCNQ2 block inactive.
`CC(C)C1Nc2ccc(C(=O)NCc3ccco3)cc2NC1=O` (configuration not stated) gave KCNQ2 block inactive.
For COc1ccc(CC(=O)Nc2oc(-c3ccccc3)c(-c3ccccc3)c2C#N)cc1OC the results were KCNQ2 block inactive.
O=C(Nc1nc2c(F)cccc2s1)C1CC1 was read as KCNQ2 block inactive.
`CN(C)C(=O)NC1c2ccccc2-c2ccccc21` gave KCNQ2 block inactive.
For O=C(Nc1nc(-c2ccc(-c3ccccc3)cc2)cs1)c1cc([N+](=O)[O-])ccc1N1CCOCC1 the results were KCNQ2 enhance 0.52 and KCNQ2 block inactive.
`COc1cc(NC(=O)CSc2nnc(C)s2)cc(OC)c1OC` gave KCNQ2 block inactive.
Screening Cc1ccc(C(=O)N2Cc3ccccc3CC2C(=O)O)cc1 (configuration not stated) returned KCNQ2 enhance 2.3 and KCNQ2 block inactive.
For O=C(Nc1ccc(S(=O)(=O)N2CCCCC2)cc1)C1CCCO1 (configuration not stated) the results were KCNQ2 block inactive.
For O=C(Nn1cnnc1)c1cc2c(s1)CCCC2 the results were KCNQ2 enhance 0.67 and KCNQ2 block inactive.
`O=C(O)c1oc2ccccc2c1CSc1ccc(Cl)cc1` gave KCNQ2 enhance 2.9 and KCNQ2 block inactive.
For COc1ccc2[nH]c3c(N4CC(C)OC(C)C4)ncnc3c2c1 (configuration not stated) the results were KCNQ2 enhance 0.36 and KCNQ2 block inactive.
For CCc1cc(C(=O)OC)c(NC(=O)CN2CCN(C(=O)c3ccco3)CC2)s1 the results were KCNQ2 enhance 1.6 and KCNQ2 block inactive.
For COc1ccc(Oc2c(-c3ccc(O)cc3O)n[nH]c2C)cc1 the results were KCNQ2 block inactive, Kir21 conf inh 61%* and HEK293 ctr inactive.
C=C[C@@]1(C)CC(=O)[C@]2(O)[C@@]3(C)[C@@H](O)CCC(C)(C)[C@@H]3[C@H](O)[C@H](OC(C)=O)[C@@]2(C)O1 was read as KCNQ2 enhance 8.9*, KCNQ2 block inactive, Kir21 conf inh inactive, HEK293 ctr inactive, CHO-K1 Tl ctr -13, KCNQ1 pot spec -26, KCNQ2 pot confirm 7.1*, Kir2-1 sel -37 and KCNQ2 W236L pot 2.3%*.
Screening Cc1nc(SCCOc2ccccc2)[nH]c(=O)c1Cc1ccccc1 returned KCNQ2 enhance 0.7 and KCNQ2 block inactive.
Screening CCCCCCCCCCOC(=O)Cn1c(COc2ccccc2)[n+](C)c2ccccc21 returned KCNQ2 block inactive, Kir21 conf inh inactive and HEK293 ctr inactive.
For O=C(COC(=O)CC(c1ccccc1)c1ccccc1)NCc1ccc(Cl)cc1 the results were KCNQ2 block inactive.
For Cc1ccc(Nc2nc(NCCO)c3ccccc3n2)cc1C the results were KCNQ2 block inactive, Kir21 conf inh 28%* and HEK293 ctr inactive.
Screening C=CCn1c(SCc2cccc(C#N)c2)nnc1-c1ccccc1O returned KCNQ2 enhance 0.25, KCNQ2 block inactive, Kir21 conf inh 52%* and HEK293 ctr inactive.
Cc1cccc(C)c1NC(=S)NC(=O)c1ccc(Br)o1 was read as KCNQ2 enhance 14*, KCNQ2 block inactive, Kir21 conf inh inactive, HEK293 ctr inactive, CHO-K1 Tl ctr 0.9*, KCNQ1 pot spec -20, KCNQ2 pot confirm 60*, Kir2-1 sel -21 and KCNQ2 W236L pot inactive.
For COc1cc(CNCCc2c[nH]c3ccccc23)cc(Cl)c1OCC(N)=O the results were KCNQ2 enhance 1.9 and KCNQ2 block inactive.
`CCOC(=O)C1(CCc2ccccc2)CCN(C(=O)CCn2cnnn2)CC1` gave KCNQ2 enhance 0.49 and KCNQ2 block inactive.
`O=C(Cn1nc(-c2ccccc2)ccc1=O)Nc1cccc(NC(=O)c2ccccn2)c1` gave KCNQ2 enhance 1.4 and KCNQ2 block inactive.
O=C(NCC(c1ccco1)N1CCCC1)c1ccc(S(=O)(=O)Nc2ccccc2F)cc1 (configuration not stated) was read as KCNQ2 enhance 0.06 and KCNQ2 block inactive.
For O=C(Nc1ccc2c(c1)OCCO2)c1c(F)c(F)c(F)c(F)c1F the results were KCNQ2 enhance 1.4 and KCNQ2 block inactive.
`O=c1c(O)c(-c2cccs2)oc2ccc(Cl)cc12` gave KCNQ2 enhance 15, KCNQ2 block inactive, Kir21 conf inh inactive, HEK293 ctr inactive, CHO-K1 Tl ctr -18, KCNQ1 pot spec -16, KCNQ2 pot confirm 70*, Kir2-1 sel -29 and KCNQ2 W236L pot 24%*.
`Cc1ccc(S(=O)(=O)N(C)C)cc1NC(=O)COC(=O)c1n[nH]c(=O)c2ccccc12` gave KCNQ2 enhance 1.9 and KCNQ2 block inactive.
O=C1c2cccc3c(N4CCCCC4)ccc(c23)C(=O)N1CCO was read as KCNQ2 block inactive.

Source: PubChem (Johns Hopkins Ion Channel Center)
